Results on nine molecules are retold here after PubChem BioAssay.

SMILES strings stand for the structures. Values joined by “and” are separate entries in the source; they are usually repeats but may differ in a detail not shown here. Equal entries are not always repeated. Active and inactive are the calls of the source.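 The calls were made as follows, unless noted: active = inhibition at or above 50% relative to wild type and mutant plate controls; inactive = inhibition below 50%.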

Assay [1] can be described thus: inhibitors of TNFa-induced NFkB p65 translocation, primary screen, imaging, HUVEC, MLSMR starter and 10KST1 sets (AID 438;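 active = inhibition above 20% together with a positive visual image hit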;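 also: compound added about 3h40 before a 20 min TNFalpha stimulation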;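 as to inhibition: signal is the nuclear over cytoplasmic p65 intensity ratio per well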). The conditions noted are these: HUVEC TNFa-induced p65 nuclear translocation; cell count: measured here: nuclei count (cytotoxicity indicator), at 2.08 µM; inhibition: at 2 µM, stronger effect = higher value, 0% TNFa-plus-vehicle, 100% no-TNFa wells.
Assay [2] is described as follows: inhibitors of mutant huntingtin aggregation, primary screen, imaging, exon1htt(103Q)mCFP cells, high-content imaging (AID 483;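 active = visual image review flags a hit and inhibition of aggregation exceeds 20%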;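 also: compound exposure lasted 3 days before fixation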;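 as to nuclei count: percent of the per-plate median nuclei count of sample wells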). To be noted: exon1htt(103Q)mCFP cell line, aggregate imaging, at 2 µM; inhibition of aggregation: stronger effect = higher value; nuclei count: measured here: cell count, toxicity.
Assay [3] is described as follows: inhibitors of E-selectin induction by TNFa, primary screen, imaging, HUVEC, immunofluorescence, MLSMR starter and 10KST1 sets (AID 487;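 active = visually confirmed hit in the image check and inhibition above 20%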;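 as to inhibition: signal is fraction of cell area covered by stained E-selectin grains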;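 as to nuclei count: 100% = median nuclei count of all wells on the same plate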). To be noted: HUVEC TNFalpha-induced E-selectin immunofluorescence imaging, at 2 µM; inhibition: stronger effect = higher value; nuclei count: measured here: cell number, toxicity.
A short description of assay [4]: DUSP6 inhibitors restoring Erk phosphorylation by chemical complementation, primary imaging in DUSP6-transfected HeLa (AID 609;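 active = compounds giving at least 50% inhibition in the cell-based MKP-3 phosphatase rescue imaging test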;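 as to inhibition: phospho-Erk level distribution per well compared with pooled transfected vehicle control wells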). To be noted: HeLa MKP-3 transfected, phospho-Erk imaging KS statistic, at 10 µM, cells stimulated with TPA for 15 min.
The target in assay [5] is Dual specificity protein phosphatase 6 (Homo sapiens) (UniProt Q16828). Described as above. To be noted: HeLa MKP-3 transfected, phospho-Erk imaging KS statistic; at 10 µM; stronger effect = higher value; cells stimulated with TPA for 15 min.
The target in assay [6] is Voltage-gated potassium channel subunit beta-2 (Rattus norvegicus) (UniProt P62483). The assay can be described thus: KvBeta enzyme negative modulators, primary screen, biochemical, NADPH fluorescence (AID 622;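 active = fluorescence slope higher than the sample average by over 3 SD, cut at about -0.22 in these data, passing the limit was not always enough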;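 also: slope of raw intensity against log time taken from 70 to 1610 s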). The conditions noted are these: recombinant KvBeta, 4-cyanobenzaldehyde reduction, at 10 µM, stronger effect = higher value.
Assay [7] has the same target. Kind of assay: KvBeta positive modulators, primary screen, biochemical, NADPH fluorescence (AID 623;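 active = NADPH fluorescence slope more negative than the mean of all samples by about 3 SD, 99.7% confidence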;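 also: fluorescence intensity change per second fitted from 20 to 320 s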). The conditions noted are these: Recombinant KvBeta, NADPH fluorescence decrease slope, 10 min; at 10 µM; stronger effect = lower value.
Assay [8] addresses Alpha-2C adrenergic receptor (Homo sapiens) (UniProt P18825). The assay can be described thus: modulators of alpha2C/GIRK thallium flux, primary screen, cell-based, HEK293 alpha2C/GIRK1/2 (AID 624;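 active = fluorescence slope after compound addition differing from the mean of all screened samples at 99.7% confidence, in either direction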;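 also: slope of fluorescence ratio to pre-addition baseline per second over 15 to 24 s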). To be noted: thallium flux BTC fluorescence, at 10 µM, actives lie on both sides.
Assay [9] is described as follows: inhibitors of larval lipid processing in zebrafish, primary screen, whole organism, PED6 fluorescence, gall bladder and intestine (AID 686;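 active = a full or partial loss of lipid-probe fluorescence in the fish gall bladder, intestine or both, judged by eye; inactive = no fluorescence loss, or compound toxic to the fish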;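 also: larvae 5 to 7 days old with five fish per well; signal comes from phospholipase A2 cleavage of quenched PED6 carried via bile; overnight exposure to compound and PED6 before scoring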). The conditions noted are these: Zebrafish larvae PED6 lipid processing, fluorescence scoring; screened at 20 µM (by protocol).
A short description of assay [10]: inhibitors of Chlamydomonas gravitaxis, primary screen, whole organism, Chlamydomonas reinhardtii, WT vs cilia-less mutant, absorbance, 96-well (AID 463189).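 Also: 0% = wild type cc124 cells in DMSO and 100% = ciliumless bld1 mutant cells.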 The conditions noted are these: OD600 absorbance, 2 days, at 10 µM, stronger effect = higher value.
Assay [11] can be described thus: inhibitors of Sendai virus-induced IRF3 signaling, primary screen, TLR/RLR signaling modifier project, cell-based, Sendai virus stimulus, luciferase, 10K MLSCN set (AID 602276;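 active = inhibition at or above 50% at 10 µM; inactive = inhibition below 50%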;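 also: firefly luciferase from ISG56 promoter only with Renilla not read in this screen; 0% = Sendai virus plus DMSO and 100% = medium plus DMSO without virus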). The conditions noted are these: HEK293 RL24 IRF3 luciferase reporter, at 10 µM, stronger effect = higher value. A general note: A reporter such as luciferase makes a cellular process visible.
Assay [12] in a line: inhibitors of poly I:C-induced TLR3 signaling, primary screen, cell-based, poly I:C stimulus, luciferase, 10K MLSCN set (AID 602277;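 active = inhibition of the reporter signal at or above 50%; inactive = inhibition below 50%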). The conditions noted are these: HEK293-TLR3 RL24 IRF3 luciferase reporter, at 10 µM, stronger effect = higher value.
Where [13] appears, read: measured here: cell density z-score.
[14] abbreviates: measured here: nuclear c-Myc green intensity z-score.
[15] abbreviates: measured here: nuclear pErk red intensity z-score, stronger effect = higher value.

The inhibition is the change of the read-out against control, counted positive when it falls.

Chain of Voltage-gated potassium channel subunit beta-2 (Rattus norvegicus) (P62483 whole entry, looked up): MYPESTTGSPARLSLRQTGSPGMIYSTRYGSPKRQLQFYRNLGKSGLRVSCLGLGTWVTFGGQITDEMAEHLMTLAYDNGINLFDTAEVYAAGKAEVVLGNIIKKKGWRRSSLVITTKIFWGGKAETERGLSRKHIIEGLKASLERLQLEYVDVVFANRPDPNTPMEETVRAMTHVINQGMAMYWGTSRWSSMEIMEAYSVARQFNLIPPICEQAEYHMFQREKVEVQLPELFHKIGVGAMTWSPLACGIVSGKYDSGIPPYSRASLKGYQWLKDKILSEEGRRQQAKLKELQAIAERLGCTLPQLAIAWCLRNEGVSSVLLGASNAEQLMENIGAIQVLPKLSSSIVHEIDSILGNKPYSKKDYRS
Chain of Alpha-2C adrenergic receptor (Homo sapiens) (P18825 whole entry, looked up): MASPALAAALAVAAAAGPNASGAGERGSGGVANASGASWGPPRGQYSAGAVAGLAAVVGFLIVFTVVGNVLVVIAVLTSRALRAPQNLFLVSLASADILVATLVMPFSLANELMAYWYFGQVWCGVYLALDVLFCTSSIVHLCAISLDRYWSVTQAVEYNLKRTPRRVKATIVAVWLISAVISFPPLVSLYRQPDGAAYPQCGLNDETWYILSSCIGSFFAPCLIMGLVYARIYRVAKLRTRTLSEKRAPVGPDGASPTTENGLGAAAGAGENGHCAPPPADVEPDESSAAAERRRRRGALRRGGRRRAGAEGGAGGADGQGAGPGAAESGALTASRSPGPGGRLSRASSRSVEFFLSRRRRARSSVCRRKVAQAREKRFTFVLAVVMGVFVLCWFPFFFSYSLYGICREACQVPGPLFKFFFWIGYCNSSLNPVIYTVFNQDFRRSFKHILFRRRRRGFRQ
Chain of Dual specificity protein phosphatase 6 (Homo sapiens) (Q16828 whole entry, looked up): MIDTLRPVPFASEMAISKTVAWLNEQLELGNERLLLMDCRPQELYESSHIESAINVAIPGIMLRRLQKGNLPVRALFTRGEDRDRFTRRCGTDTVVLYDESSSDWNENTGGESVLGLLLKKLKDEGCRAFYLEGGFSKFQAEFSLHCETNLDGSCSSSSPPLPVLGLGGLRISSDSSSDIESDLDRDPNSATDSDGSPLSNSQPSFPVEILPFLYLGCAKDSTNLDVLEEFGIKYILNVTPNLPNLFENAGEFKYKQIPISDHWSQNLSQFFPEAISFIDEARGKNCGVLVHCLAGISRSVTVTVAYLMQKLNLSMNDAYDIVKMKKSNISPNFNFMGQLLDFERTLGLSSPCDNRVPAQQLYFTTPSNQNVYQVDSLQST

For the molecule `COC(=O)CSc1nc(C)c(C(C)=O)cc1C#N`, the cell count in assay [1] came to 505. Further, the inhibition in assay [1] is -8.8% (inactive); in [3] it was -16.5% (inactive); in [5] it was -8.95% (inactive); in [10] it was 13.8% (inactive); in assay [11] it was 3.96% (inactive); in [12] it was -12.7% (inactive). Further, the inhibition of aggregation in assay [2] is 5.5% (inactive). In addition, the nuclei count in assay [2] amounted to 86.1%; in assay [3], 136%. In addition, the z-score is -0.468 in [4] (setting [13]), -1.01 in assay [4] (setting [14]) and -0.0332 in assay [4] (setting [15]). Further, in [6], the fluorescence slope was -0.376 (inactive). The NADPH fluorescence slope in [7] is -3.7e-05 (inactive). Further, the slope in [8] is 0.00524 (inactive). Besides, the call in [9] was inactive.

Regarding `COc1ccc(/C=C/C(=O)Nc2ccccc2C(=O)O)cc1OC`, the cell count in assay [1] was 476. Further, the inhibition in assay [1] was -4.9% (inactive); in assay [3], -112% (inactive); in [5], 15.3% (inactive); in [10], 3.58% (inactive) and -6.51% (inactive); in assay [11] it was 16.4% (inactive); in [12], 23.3% (inactive). Further, the inhibition of aggregation in assay [2] was -20.4% (inactive). Further, the nuclei count is 103% in assay [2] and 128% in assay [3]. Also, the z-score in [4] (setting [13]) is 0.437; in assay [4] (setting [14]) it was -0.319; in assay [4] (setting [15]), -0.448. The fluorescence slope in [6] is -0.492 (inactive). For the same molecule, the NADPH fluorescence slope in assay [7] was -8.1e-05 (inactive). The slope in [8] is 0.0062 (inactive). For the same molecule, in assay [9], the call was inactive.

Consider `COc1ccccc1NC(=O)C1=C(C)NC(SCC(=O)c2ccc(C)cc2)=C(C#N)C1c1ccco1` (stereo not drawn), for which the cell count in [1] turned out to be 529. In addition, the inhibition is -0.5% (inactive) in [1]; 6.5% (inactive) in assay [3]; -2.07% (inactive) in assay [5]; 36.3% (inactive) in [10]; -17.3% (inactive) in [11]; -56.3% (inactive) in assay [12]. For the same molecule, the inhibition of aggregation in [2] was 9.6% (inactive). The nuclei count in assay [2] amounted to 99.4%; in assay [3], 114%. Besides, the z-score in [4] (setting [13]) is 0.647; in assay [4] (setting [14]), -0.415; in assay [4] (setting [15]) it was 1.41. For the same molecule, in assay [6], the fluorescence slope was -0.481 (inactive). Moreover, the NADPH fluorescence slope in assay [7] is -7.1e-05 (inactive). For the same molecule, in assay [8], the slope is 0.00753 (inactive). For the same molecule, in assay [9], the outcome was inactive.

Regarding `CCOC(=O)N1CCN(c2ncnc3c2[nH]c2ccc(OC)cc23)CC1`, in assay [1], the cell count amounted to 520. Besides, the inhibition is -6% (inactive) in [1]; 6.4% (inactive) in assay [3]; 0.671% (inactive) in assay [5]; 8.03% (inactive) in assay [10]; -1.93% (inactive) in [11]; -5.19% (inactive) in assay [12]. Besides, in assay [2], the inhibition of aggregation is 2.6% (inactive). In addition, the values for the nuclei count in [2] and in [3] were 109% and 100%, respectively. For the same molecule, the z-score in assay [4] (setting [13]) was 1.15; in assay [4] (setting [14]) it was -0.635; in assay [4] (setting [15]), 1.15. The fluorescence slope in assay [6] was -0.222 (inactive). Further, the NADPH fluorescence slope in [7] is -4.8e-05 (inactive). Further, in assay [8], the slope was 0.00434 (inactive). For the same molecule, in assay [9], the outcome was inactive.

On to `Cn1c(=O)c2[nH]cnc2n(C)c1=O`, for which the cell count in assay [1] was 656. Also, the inhibition in assay [1] was -1.4% (inactive); in assay [3], -74.2% (inactive); in [5] it was 19% (inactive); in assay [10] it was -1.38% (inactive) and -11.3% (inactive); in assay [11] it was 6.67% (inactive); in assay [12], 32.1% (inactive). Moreover, in assay [2], the inhibition of aggregation is 12.3% (inactive). The nuclei count in assay [2] amounted to 83.7%; in assay [3], 142%. For the same molecule, the z-score in [4] (setting [13]) was -0.0459; in assay [4] (setting [14]), 0.0873; in [4] (setting [15]), -0.896. Also, the fluorescence slope in assay [6] is -0.453 (inactive). For the same molecule, the NADPH fluorescence slope in assay [7] is -2.6e-05 (inactive). For the same molecule, in assay [8], the slope is 0.00501 (inactive). Besides, the result in assay [9] was inactive.

On to `NC(=O)N1c2ccccc2C=Cc2ccccc21`, for which the cell count in [1] worked out at 639. For the same molecule, the inhibition is -4.6% (inactive) in assay [1]; -55.6% (inactive) in assay [3]; 15.3% (inactive) in assay [5]; 5.34% (inactive) and 20.1% (inactive) in assay [10]; 7.49% (inactive) in assay [11]; 22.1% (inactive) in assay [12]. In [2], the inhibition of aggregation is -10.6% (inactive). Besides, the results for the nuclei count in assay [2] and in assay [3] were 110% and 127%, respectively. Also, the z-score was -0.0512 in assay [4] (setting [13]), 0.625 in assay [4] (setting [14]) and -1.48 in assay [4] (setting [15]). Further, the fluorescence slope in assay [6] is -0.492 (inactive). Also, the NADPH fluorescence slope in assay [7] is -4.6e-05 (inactive). In addition, in [8], the slope is 0.00463 (inactive). Further, the result in assay [9] was inactive.

For `COc1cccc(OC)c1C(=O)N1CCN(S(=O)(=O)c2ccc(C)cc2)CC1`, in assay [1], the cell count amounted to 565. Moreover, the inhibition in assay [1] was -7.5% (inactive); in [3], -232% (inactive); in [5], 5.57% (inactive); in assay [10], -1.26% (inactive); in [11] it was 5.77% (inactive); in [12], 18% (inactive). The inhibition of aggregation in [2] was 12.9% (inactive). Further, the nuclei count worked out at 104% in assay [2] and 135% in [3]. The z-score was -0.228 in [4] (setting [13]), -1.25 in assay [4] (setting [14]) and 0.112 in assay [4] (setting [15]). Further, the fluorescence slope in [6] was -0.382 (inactive). Moreover, in assay [7], the NADPH fluorescence slope was 1.3e-06 (inactive). The slope in assay [8] was 0.0062 (inactive). Also, the outcome in assay [9] was inactive.

As for `Nc1nc(N)c2nc(-c3ccccc3)c(N)nc2n1`, the cell count in assay [1] worked out at 640. Moreover, the inhibition in assay [1] is -0.8% (inactive); in [3] it was -64.7% (inactive); in [5], -11.9% (inactive); in assay [10] it was 4.85% (inactive) and -8.55% (inactive); in [11], 12.2% (inactive); in [12], 34.5% (inactive). Also, the inhibition of aggregation in assay [2] was -9.9% (inactive). The nuclei count in assay [2] was found to be 107%; in [3], 133%. For the same molecule, the z-score is -0.982 in [4] (setting [13]), -0.143 in [4] (setting [14]) and 2.15 in assay [4] (setting [15]). The fluorescence slope in assay [6] was -0.0137 (active). In assay [7], the NADPH fluorescence slope was -1.2e-05 (inactive). Besides, in [8], the slope was 0.00479 (inactive). For the same molecule, in [9], the result was inactive.

For `CC(=O)N=c1sc(S(N)(=O)=O)nn1C`, in assay [1], the cell count stood at 541. Further, the inhibition in assay [1] is -11.9% (inactive); in assay [3] it was -94% (inactive); in assay [5], 9.37% (inactive); in assay [10] it was 13.4% (inactive); in assay [11], 4.97% (inactive); in assay [12], 15.9% (inactive). The inhibition of aggregation in assay [2] is 7.8% (inactive). Also, the nuclei count is 88.8% in assay [2] and 104% in [3]. Besides, the z-score turned out to be 0.515 in [4] (setting [13]), 1.15 in assay [4] (setting [14]) and 1.01 in [4] (setting [15]). Further, the fluorescence slope in assay [6] was -0.454 (inactive). The NADPH fluorescence slope in [7] was -6.4e-05 (inactive). In assay [8], the slope is 0.00535 (inactive). For the same molecule, the molecule was called inactive in [9].
